Compound activity from PubChem.
Rab9 prom act: activates the Rab9 promoter; Huh7 Rab9 promoter-luciferase reporter, luminescence, 24 h; 320,000 tested, 2.8% active; AID 485297; Potency, µM (highest dose often 9.22 µM), without a hit: at the top dose activation, negative = inhibition, actives largely listed as activators; also: % of control where 0% means no effect; nearly all actives have a fitted effect of over 60% in size
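Using Huh7 cells stably transfected with Rab9 promoter–luciferase, compounds were incubated 24 h at 37 °C, 5% CO2; luciferase luminescence was read 10 min after reagent addition.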
NPC1 prom act: activates the NPC1 promoter; Huh7 NPC1 promoter luciferase reporter, 24 h; 320,000 tested, 2.4% active; Potency, µM (titrated, usually from 9.22 µM), for inactives: top-dose activation, usual class: activators; AID 485313; also: % of control where 0% means no effect; nearly all actives have a fitted effect of over 60% in size
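Stable NPC1-promoter luciferase Huh7 line; cpd (DMSO) 24 h, 37 °C, 5% CO2; Amplite luciferase reagent 10 min RT; luminescence readout. qHTS format.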
SMN2 splice enh: increases expression of the SMN2 splice variant; 210,000 tested, 2.8% active; Potency, µM (highest dose often 46.1 µM), for the others: at the top dose activity change, positive = activation, actives largely listed as activators; AID 1458; HEK293 SMN2-luciferase splicing reporter, luminescence, 30-36 h; also: % of control where 0% means no effect; nearly all actives have a fitted effect of over 55% in size
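HEK293 cells carry an SMN2 minigene-luciferase reporter in which exon 7 inclusion puts luciferase in frame. Cells were seeded at 2000 cells/well, attached for 10-12 hours, then exposed to compounds for 30-36 hours at 37C before ONE-Glo luminescence.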
ELG1 DNA repair: ELG1-dependent DNA repair inhibition; HEK293T ELG1-luciferase reporter, luminescence, 16 h; DNA damage induced by 5-fluorouridine; Potency, µM (titrated, usually from 46.1 µM), for the others: top-dose activity change, negative = inhibition, most hits filed as inhibitors; 330,000 tested, 2.3% active; also: % is scaled to controls: 0 for no effect and ±100 for the full control effect; nearly all actives have a fitted effect of over 55% in size
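5-Fluorouridine DNA damage + compound/DMSO, 2,000 cells/well, 16 h, 37 °C/5% CO2. ONE-Glo, 30 min RT, luminescence. Readout = decrease in reporter signal.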
FLuc counter: inhibits or activates purified firefly luciferase, miR-21 counter-screen; purified FLuc, Km substrates, luminescence inhibition; Potency, µM (highest dose often 57.5 µM), for inactives: at the top dose activity change, negative = inhibition, actives largely listed as inhibitors; 360,000 tested, 6.9% active;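 also: plate controls were vehicle for no effect and reference inhibitor for full effect; nearly all actives have a fitted effect of over 55% in size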
Target sequence (P08659 whole entry, looked up): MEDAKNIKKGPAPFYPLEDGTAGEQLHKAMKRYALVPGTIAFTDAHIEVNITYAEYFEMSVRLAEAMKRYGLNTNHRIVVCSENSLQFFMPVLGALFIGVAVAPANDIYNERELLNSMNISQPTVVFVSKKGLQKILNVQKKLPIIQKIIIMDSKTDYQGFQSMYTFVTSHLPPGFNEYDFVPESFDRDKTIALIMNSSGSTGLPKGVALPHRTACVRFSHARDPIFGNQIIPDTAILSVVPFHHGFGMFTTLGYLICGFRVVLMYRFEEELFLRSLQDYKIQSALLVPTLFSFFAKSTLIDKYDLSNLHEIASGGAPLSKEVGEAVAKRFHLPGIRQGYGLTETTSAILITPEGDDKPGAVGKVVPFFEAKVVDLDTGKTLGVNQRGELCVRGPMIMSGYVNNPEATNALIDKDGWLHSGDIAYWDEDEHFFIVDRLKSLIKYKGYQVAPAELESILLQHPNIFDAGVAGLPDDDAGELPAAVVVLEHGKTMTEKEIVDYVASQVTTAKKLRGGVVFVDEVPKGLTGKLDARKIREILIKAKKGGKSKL
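Purified P. pyralis luciferase, 10 nM final, with Km-level 10 uM D-luciferin and 10 uM ATP in 50 mM Tris acetate pH 7.5, 10 mM Mg acetate, 0.01% Tween-20, 0.05% BSA; 6-point qHTS titration about 60 µM downward; luminescence read.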
ELG1 genotox: genotoxicity induction in ELG1-luciferase HEK293T cells. HEK293T ELG1-luciferase reporter, luminescence, 16 h. Potency, µM (top dose mostly 46 µM), without a hit: at the highest dose activity change, positive = activation, most hits filed as activators. 330,000 tested, 1.3% active. AID 504466; also: % of control where 0% means no effect; nearly all actives have a fitted effect of over 60% in size
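DMSO vehicle served as control against compound-treated ELG1-luciferase HEK293T cells; exposure lasted 16 hr at 37 °C and 5% CO2, followed by ONE-Glo luminescence detection after 30 min.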
Active calls of the source: *; ? = inconclusive; nt = not tested or not shown; [ ] = dose if it differs, or a comment. Most compounds without a hit are left out; they make up all but 9.2% or so of the library. Calls follow the shape of the dose curve; as a rule, active = well fitted curve in the direction sought with a large enough effect; inconclusive = small, poorly fitted or top-dose-only effect, or another doubt; inactive = no such curve, though single readings can be large; an effect the other way counts as inactive or inconclusive. Potency is read from the fitted curve at half-maximal effect.

SMILES	Rab9 prom act	NPC1 prom act	SMN2 splice enh	ELG1 DNA repair	FLuc counter	ELG1 genotox
O=C(c1ccco1)N1CCn2c1nc1ccccc12	?	?	11.2µM*	?	?	?
Cc1c(CC(=O)N[C@@H](C)C(=O)O)c(=O)oc2cc3occ(-c4ccccc4)c3cc12	-2.3%	-0.7%	nt	18.2%	21.3µM*	-6.4%
Nc1c(-c2ccccc2)c(CN2CCOCC2)nn1-c1ccccc1	3.2%	2.0%	4.6%	-1.6%	-0.2%	1.6%
CC(Sc1nncn1C)C(=O)Nc1nnc(C(C)C)s1 (stereo not given)	-4.8%	6.3%	-15.4%	11.6%	1.5%	0.1%
O=C(/C=C/c1cc([N+](=O)[O-])ccc1OC(F)F)NCc1ccc(Cl)cc1	1.2%	0.2%	-13.9%	-19.5%	-0.3%	-5.1%
COc1ccc2[nH]c(C(=O)Nc3ccc(F)cc3Br)cc2c1	-2.7%	-29.3%	nt	0.3%	-12.1%	0.4%
Cc1cc(-c2ccc(C)c(S(=O)(=O)NCc3ccc(OC(C)C)cc3)c2)on1	-0.4%	-6.1%	nt	?	-0.1%	0.3%[9.26 µM]
Cc1ccccc1OC(=O)CSc1nnc(-c2ccc3c(c2)OCO3)o1	nt	nt	nt	nt	-3.8%	nt
O=C(CCCOc1ccccc1)N1CCN(c2ccc(F)cc2)CC1	27.0%	24.7%	-4.1%	?	26.9µM*	?
COc1cc(/C=C2/SC(=S)N(CCC(=O)Nc3ccc(C(=O)O)cc3)C2=O)cc(OC)c1OC	-2.1%	-1.8%	nt	2.8%	0.1%	-4.3%
CC(=O)c1sc(NC(=O)c2cc(=O)c3ccccc3o2)nc1C	3.16µM*	2.51µM*	11.2µM*	?	7.57µM*	?
Cn1c(=O)n(Cc2ccccc2)c(=O)c2c1nc(NCC1CCCO1)n2Cc1ccccc1 (stereo not given)	-1.5%	-2.2%	-77.1%	20.6µM*	1.1%	-10.0%
COc1ccc(-c2nnc(NC(=O)c3ccc(S(=O)(=O)N(C)CC4CCCO4)cc3)o2)c(OC)c1 (stereo not given)	-7.8%	-1.0%	nt	?	-12.7%	-11.4%
COc1ccc(Cn2nnnc2CN(Cc2cc3ccc(C)cc3[nH]c2=O)C2CCCC2)cc1	-1.0%	-8.9%	-1.4%	12.6µM*	1.2%	-5.1%
O=C(/N=C1\NC(=O)C(F)(C(F)(F)F)S1)NC1CCCCC1 (stereo not given)	1.5%	-3.7%	?	0.0%	13.5µM*	-3.1%
C#CCOCCOCCOCCNc1nc(N2CCN(C(=O)[C@H](CCCCN)n3cc(C(N)COC(=O)C(F)(F)F)nn3)CC2)nc(N2CCN(C(=O)[C@H](CCCCN)n3cc(C(N)CC(C)C)nn3)CC2)n1 (stereo not given in full)	1.5%	-0.2%	nt	8.6%	-0.3%	3.5%
Cc1ccccc1CN1CCC(n2nccc2NC(=O)CCOc2ccccc2)CC1	-2.4%	-4.8%	nt	?	1.3%	-2.2%
O=C(c1ccc(Cl)cc1)C1CCN(C(=O)c2ccc(F)cc2)CC1	-5.0%	-5.4%	nt	?	-0.9%	-8.0%
COc1ccc(CCNC(=O)c2coc(=O)c(Br)c2)cc1	8.9%	8.7%	nt	?	0.2%	18.3µM*
Cc1ccc(CNC(=O)Nc2ccccc2)cc1	2.51µM*	?	15.8µM*	?	12µM*	9.2µM*
CCCSc1ncc(Cl)c(C(=O)N(Cc2ccc(N(C)C)cc2)C2CCS(=O)(=O)C2)n1 (stereo not given)	nt	nt	-12.4%	nt	-5.3%	nt
CC(=O)Nc1ccc(C(=O)Nc2cc(C)on2)cc1	10.5%	5.4%	nt	?	-3.5%	11.0%
Cn1c(CCN2CCCCC2)nc2cc(NC(=O)Nc3ccccc3)ccc21	-1.2%	-1.6%	nt	17.8%	-3.4%	13.1%
Nc1ccc(OCCCc2c(N)nc(N)nc2N)cc1	0.1%	-3.3%	nt	?	?	4.7%
CN1C(=O)S/C(=C/c2ccc(OCc3cccc(C(=O)O)c3)cc2)C1=O	0.282µM*	0.398µM*	nt	?	2.69µM*	?
SMILES	Rab9 prom act	NPC1 prom act	SMN2 splice enh	ELG1 DNA repair	FLuc counter	ELG1 genotox
O=C(Nc1ccccn1)c1cc2cc([N+](=O)[O-])ccc2s1	1.41µM*	2µM*	?	?	?	?
CCOC(=O)N/N=C/c1cc(C)n(-c2ccccc2)c1C	?	24.4%	-14.6%[1.84 µM]	?	10.7µM*	?
CCOc1ccc(N2C(=O)c3ccccc3NC2(C)CC)cc1 (stereo not given)	3.55µM*	?	nt	?	nt	?
Cc1ccc(OCc2nc(-c3ccc(Cl)cc3)n[nH]2)cc1	12.8%	3.0%	-23.0%	29.5%	?	2.5%
Cc1cc(C)c(C#N)c(SCc2nc3ccccc3c(=O)[nH]2)n1	?	?	0.794µM*	?	2.39µM*	8.2µM*
CS(=O)(=O)N1CCC(NC(=O)Nc2ccc(OC(F)(F)F)cc2)CC1	3.6%	-0.5%	nt	18.5%	0.4%	0.9%
Cc1ccccc1OCC(=O)OCC(=O)Nc1cc(S(C)(=O)=O)ccc1Cl	-2.7%	-5.3%	nt	17.3%	3.3%	4.1%
CCOc1ccc(/C=N/NC(=O)c2ccc(Cn3cc([N+](=O)[O-])cn3)o2)cc1	nt	nt	27.4%	nt	4.78µM*	nt
Cc1ccnc(NC(=S)NC(=O)c2cccs2)c1	0.794µM*	1.58µM*	6.31µM*	?	4.26µM*	2.06µM*
O=C(c1ccco1)N1CCN(c2ncnc3c2nnn3Cc2ccccc2Cl)CC1	-1.4%	-3.3%	-55.4%	23.1µM*	-5.1%	-10.7%
S=C(N/N=C/c1ccccc1)N1CCOCC1	-3.8%	12.3%	0.5%	?	23.9µM*	2.1%
CC(Oc1ccc(Cl)cc1Cl)c1nc(-c2ccc(NC(=O)c3ccco3)cc2)no1 (stereo not given)	?	29.0%	-38.9%	?	15.1µM*	?
Cc1oc(-c2ccc(-c3ccccc3)cc2)nc1CN(CCO)C(C)C	?	?	nt	?	10.7µM*	?
COc1cc(C(=O)N2CCN(S(=O)(=O)c3ccc(C)cc3C)CC2)ccc1OCC(=O)N1CCOCC1	0.1%	3.8%	nt	2.31µM*	2.5%	2.3%
COc1ccc(Nc2ncc(C#N)c(N)n2)c(OC)c1	0.3%	11.3%	nt	?	-17.5%	8.8%
Cc1ccccc1Nc1cc(C(=O)NCc2cccs2)c2ccccc2n1	nt	nt	1.3%	nt	?	nt
COc1cc(/C=C2/C(=O)NN(c3cccc(F)c3)C2=O)ccc1OC(=O)c1ccco1	0.7%	4.8%	-13.1%	?	23.9µM*	12.0%
CCC(=O)N/N=c1/sc2ccccc2n1C	-3.6%	-0.9%	7.3%	-4.1%	1.8%	-1.0%
COc1ccc(S(N)(=O)=O)cc1C(=O)OCC(=O)Nc1sccc1C#N	nt	nt	nt	15.3%	nt	-0.3%
Cc1ccc(-c2cc(-c3nnc(SCC(=O)N(C)CCC#N)n3N)c3ccccc3n2)cc1	6.9%	1.0%	-47.0%	-0.3%	10.7µM*	0.5%
Cc1cc(NC(=O)c2cc(C(C)C)on2)no1	?	?	?	?	15.1µM*	?
COc1ccccc1CCNC(=O)C(=O)NCC1OCCCN1S(=O)(=O)c1cc(C)ccc1C (stereo not given)	-1.8%	0.5%	nt	20.6µM*	3.0%	-10.6%
Cc1ccc(Cl)cc1NC(=O)c1nnn(Cc2ccccc2)c1N	nt	nt	-7.7%	nt	-9.6%	nt
Cc1cc(C(=O)COC(=O)c2ccc[nH]c2=O)c(C)n1-c1ccccc1	0.282µM*	0.316µM*	2.51µM*	?	1.69µM*	0.82µM*
